Several values for one entry are separate records, joined by “and”; a condition that tells them apart may be missing. Equal values may be shown once. Unmarked numbers belong to inactive results. Activity calls are given as the source filed them. Unless noted, calls follow the shape of the dose curve; as a rule, active = well fitted curve in the direction sought with a large enough effect in the repeat runs; inconclusive = weak or mixed curves; inactive = no such curve, though single readings can be large; an effect the other way counts as inactive or inconclusive.

Assay [1] in a line: qHTS assay to identify small molecule antagonists of the thyroid receptor (TR) signaling pathway - cell viability counter screen (AID 743064). Also: nearly all actives have a fitted effect of over 50% in size. Also: potency is read from the fitted curve at half-maximal effect. In a few lines:
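Rat GH3 pituitary tumor cells stably expressing two TR response elements driving luciferase were plated, rested 4 h, then dosed with library compounds and T3 (1 nM final). After 23.5 h at 37 °C, CellTiter-Fluor was added for 30 min and fluorescence recorded.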

A short description of assay [2]: qHTS assay to identify small molecule antagonists of the thyroid receptor (TR) signaling pathway (AID 743065). Also: nearly all actives have a fitted effect of over 55% in size. Also: potency is read from the fitted curve at half-maximal effect. As to activity, negative = inhibition: series mostly up to about 70 µM. In a few lines:
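GH3.TRE-Luc rat pituitary cells carrying two TR response elements driving luciferase were plated for 4 h, given compound plus 1 nM T3 (final), and incubated 23.5 h at 37 C. ONE-Glo luminescence measured reporter inhibition; CellTiter-Fluor fluorescence tracked cytotoxicity.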

For assay [3], the system named is thyroid hormone receptor (rat, GH3 cells). In words: qHTS assay to identify small molecule agonists of the thyroid receptor (TR) signaling pathway (AID 743066; calls by dose curve).
Assay [4] in a line: qHTS assay to identify small molecule antagonists of the estrogen receptor alpha (ER-alpha) signaling pathway - cell viability counter screen (AID 743074; calls by dose curve;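 also: HEK293 cells carrying ER-alpha-UAS-bla reporter stimulated with 17beta-estradiol; nearly all actives have a fitted effect of over 45% in size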).
In assay [5] the target is Estrogen receptor (Homo sapiens) (UniProt P03372). Description: qHTS assay to identify small molecule agonists of the estrogen receptor alpha (ER-alpha) signaling pathway (AID 743075; calls by dose curve;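 also: HEK293 GripTite cells with ER-alpha and UAS-driven beta-lactamase reporter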; also: potency is read from the fitted curve at half-maximal effect).
Assay [6] shares this target. In words: qHTS assay to identify small molecule agonists of the estrogen receptor alpha (ER-alpha) signaling pathway using the BG1 cell line (AID 743079). Also: nearly all actives have a fitted effect of over 20% in size. Also: potency is read from the fitted curve at half-maximal effect.
Assay [7] can be described thus: qHTS assay to identify small molecule antagonists of the estrogen receptor alpha (ER-alpha) signaling pathway using the BG1 cell line - cell viability counter screen (AID 743081).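 Also: compound given together with 17beta-estradiol as the ER stimulus; series mostly up to about 70 µM; nearly all actives have a fitted effect of over 45% in size.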
In another assay the target is Aromatase (Homo sapiens) (UniProt P11511). In words: qHTS assay to identify aromatase inhibitors (AID 743083). Also: series mostly up to about 70 µM; nearly all actives have a fitted effect of over 55% in size.
Assay [8] can be described thus: qHTS assay to identify small molecule antagonists of the estrogen receptor alpha (ER-alpha) signaling pathway using the BG1 cell line (AID 743080; calls by dose curve;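 also: BG1 cells stimulated with 17beta-estradiol alongside compound; series mostly up to about 70 µM; nearly all actives have a fitted effect of over 25% in size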). The essentials:
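Luminescence from a 4×ERE-luciferase reporter in BG1-Luc-4E2 cells served as read-out. Cells, pre-cultured 5 days in stripped-serum phenol-red-free medium, were exposed to compound with 17beta-estradiol co-stimulation for 21.5 h at 37 C.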

The target in assay [9] is Estrogen receptor (Homo sapiens) (UniProt P03372). Description: qHTS assay to identify small molecule antagonists of the estrogen receptor alpha (ER-alpha) signaling pathway (AID 743069; active = well fitted curve in the direction sought with a large enough effect in the signal ratio in the repeat runs, not every such curve was filed as active; inconclusive = weak or mixed curves, or effect the other way; inactive = no such curve, though single readings can be large or run the other way; the % refers to the signal ratio). The essentials: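 Estradiol-stimulated ER-alpha-UAS-bla HEK293 cells, 18 hr compound exposure at 37C. LiveBLAzer B/G substrate, 2 hr RT, fluorescence read.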
% is scaled to controls: 0 for no effect and ±100 for the full control effect.

Sequence of Estrogen receptor (Homo sapiens) (P03372 whole entry, looked up): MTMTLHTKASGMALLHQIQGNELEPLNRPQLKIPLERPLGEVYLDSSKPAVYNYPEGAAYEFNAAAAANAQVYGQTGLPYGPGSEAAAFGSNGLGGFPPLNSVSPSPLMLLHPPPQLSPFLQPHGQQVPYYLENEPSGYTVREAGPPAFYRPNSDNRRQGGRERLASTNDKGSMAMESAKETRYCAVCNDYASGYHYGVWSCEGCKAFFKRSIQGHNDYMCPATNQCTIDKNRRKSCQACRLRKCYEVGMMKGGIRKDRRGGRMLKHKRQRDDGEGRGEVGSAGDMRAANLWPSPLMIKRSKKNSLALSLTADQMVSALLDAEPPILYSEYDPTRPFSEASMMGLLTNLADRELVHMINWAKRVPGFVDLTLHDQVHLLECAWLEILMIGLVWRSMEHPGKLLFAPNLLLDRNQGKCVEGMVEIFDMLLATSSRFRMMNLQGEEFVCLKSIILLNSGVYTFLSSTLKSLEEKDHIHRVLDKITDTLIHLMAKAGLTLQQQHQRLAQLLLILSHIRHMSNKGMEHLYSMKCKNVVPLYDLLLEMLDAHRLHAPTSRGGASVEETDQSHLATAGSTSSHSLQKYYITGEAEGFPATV
Sequence of Aromatase (Homo sapiens) (P11511 whole entry, looked up): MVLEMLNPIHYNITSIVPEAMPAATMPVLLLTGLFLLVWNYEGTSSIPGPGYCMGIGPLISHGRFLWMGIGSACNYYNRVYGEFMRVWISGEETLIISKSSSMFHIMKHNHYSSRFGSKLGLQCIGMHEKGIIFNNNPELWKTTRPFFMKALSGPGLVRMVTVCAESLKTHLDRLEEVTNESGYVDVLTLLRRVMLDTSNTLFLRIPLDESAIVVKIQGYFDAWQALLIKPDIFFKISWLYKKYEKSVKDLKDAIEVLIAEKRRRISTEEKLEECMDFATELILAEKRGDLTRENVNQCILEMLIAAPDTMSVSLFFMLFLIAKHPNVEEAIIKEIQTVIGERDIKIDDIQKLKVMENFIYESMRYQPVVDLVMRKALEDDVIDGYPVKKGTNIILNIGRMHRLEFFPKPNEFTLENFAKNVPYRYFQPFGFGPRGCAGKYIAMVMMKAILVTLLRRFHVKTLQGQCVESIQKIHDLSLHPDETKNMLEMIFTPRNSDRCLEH

On to `CC(C)(C)OC(=O)c1cccc(N)c1`, for which the Potency result in [1], in [2] and in [4] was “inactive” in each case. Moreover, the result (in [3]; in assay [7]; with Aromatase (Homo sapiens)) was inactive. The Potency is 56.4 µM [inconclusive] (active) in assay [5] and 31.4 µM (active) in [6].
In the case of `CCCCc1ccc2c(n1)[C@@H](c1ccc(OC)cc1C[C@H](C)C(=O)O)[C@H](C(=O)O)[C@H]2c1ccc2c(c1)OCO2`, the Potency entry in assay [1], in assay [2], in [4], in assay [5], in assay [6] and in [8] was “inactive” each time. Also, the result (in assay [3]; in assay [7]; with Aromatase (Homo sapiens)) was inactive.
For the compound `CN1[C@@H]2CC[C@H]1CC(OC(=O)C(O)c1ccccc1)C2` (some centres not stated), the Potency result in assay [1], in assay [2], in [4], in assay [5], in [6] and in assay [8] was “inactive” throughout. For the same compound, the outcome (in [3]; in assay [7]; with Aromatase (Homo sapiens)) was inactive.
`COc1ccnc(CS(=O)c2nc3cc(OC(F)F)ccc3[nH]2)c1OC` (configuration not stated): the Potency result in [1], in assay [2], in assay [4], in assay [5], in assay [6] and in [8] was “inactive” throughout. For the same compound, the outcome (in [3]; in [7]; in the assay with Aromatase (Homo sapiens)) was inactive.
As to `CC(C)(N)C#N`, the Potency result in assay [1], in assay [2], in assay [4], in [5], in assay [6] and in assay [8] was “inactive” in each case. For the same compound, the call (in [3]; in [7]; with Aromatase (Homo sapiens)) was inactive.
For `Cc1ncc([C@@H](CCCCCCc2ccc3c(n2)NCCC3)CC(=O)O)cn1`, the Potency entry in [1], in assay [2], in assay [4], in assay [5], in [6] and in assay [8] was “inactive” each time. The result (in assay [3]; in assay [7]; in the assay with Aromatase (Homo sapiens)) was inactive.
Take `C[N+]1(C)CCCC(OC(=O)C(O)(c2ccccc2)c2ccccc2)C1` (configuration not stated): the Potency result in assay [1], in [2], in assay [4] and in assay [5] was “inactive” throughout. The compound was classed as inactive (in assay [3]; in assay [7]; with Aromatase (Homo sapiens)).
Take `CC(C)=CCC/C(C)=C/C#N`: the Potency result in assay [1], in [2], in assay [4], in assay [5], in assay [6] and in [8] was “inactive” in each case. For the same compound, the call (in [3]; in assay [7]; with Aromatase (Homo sapiens)) was inactive.
With `CC(CO)(CO)[N+](=O)[O-]`, the Potency result in [1], in assay [2], in assay [4], in [5] and in assay [8] was “inactive” each time. Further, the outcome in [3] and in [7] was inactive.
For `CC(=O)c1ccc2ccccc2c1`, the Potency entry in assay [1], in assay [2], in [4], in assay [5], in assay [6] and in assay [8] was “inactive” throughout. For the same compound, the result (in assay [3]; in assay [7]; with Aromatase (Homo sapiens)) was inactive.
Take `CCN(C=O)CC`: the Potency entry in assay [1], in assay [2] and in assay [4] was “inactive” each time. In addition, the call in assay [3] and in assay [7] was inactive.
`O=C(O)Cc1csc(-c2ccc(Cl)cc2)n1`: the Potency result in assay [1], in assay [2], in [4], in assay [5], in assay [6] and in assay [8] was “inactive” each time. The compound was called inactive (in assay [3]; in [7]; in the assay with Aromatase (Homo sapiens)).
As to `CC(=O)c1cnccn1`, the Potency result in assay [1], in assay [2], in assay [4], in [5], in [6] and in assay [8] was “inactive” each time. Also, the call (in [3]; in [7]; with Aromatase (Homo sapiens)) was inactive.
`CC1CCC(CO)CC1` (configuration not stated): the Potency entry in assay [1], in [2], in assay [4], in [5], in assay [6] and in [8] was “inactive” throughout. The result (in assay [3]; in assay [7]; in the assay with Aromatase (Homo sapiens)) was inactive.
Take `CCO[Si](OCC)(OCC)c1ccccc1`: the Potency entry in assay [1], in [2] and in [4] was “inactive” in each case. In addition, the call in assay [3] and in [7] was inactive.
Take `Cc1cc(C)c(N=Nc2c(O)c(S(=O)(=O)O)cc3cc(S(=O)(=O)O)ccc23)cc1C`: in [1], the activity change, negative = cytotoxic was -15.7% [at 8.44 µM]. Also, the activity, negative = inhibition in assay [2] was -3.21% [at 8.44 µM]; with Aromatase (Homo sapiens), -5.99% [at 8.47 µM]. In addition, the figures for the activation in [3], in assay [5] and in [6] were 0.237% [at 8.08 µM], -3.26% [at 6.71 µM] and 5.28% [at 8.47 µM], respectively. The activity, negative = cytotoxicity in assay [4] is -15.7% [at 6.72 µM]. Moreover, the activity change, negative = inhibition in [8] is -1.62% [at 8.47 µM]. Further, in assay [7], the activity change, negative = cytotoxicity was -6.97% [at 8.47 µM].
Take `C=CCOCC(O)CO` (configuration not stated): the Potency result in assay [1], in assay [2], in assay [4], in assay [5], in assay [6] and in assay [8] was “inactive” throughout. Moreover, the call (in assay [3]; in assay [7]; with Aromatase (Homo sapiens)) was inactive.
Regarding `CN(C)CCN(C)CCN(C)C`, the Potency entry in assay [1], in [2], in assay [4], in assay [5], in assay [6] and in assay [8] was “inactive” throughout. The result (in [3]; in assay [7]; in the assay with Aromatase (Homo sapiens)) was inactive.
Take `Nc1ccn([C@@H]2O[C@H](CO)[C@@H](O)C2O)c(=O)n1` (some centres not stated): the Potency in assay [1] is 531 nM (active) and 486 nM (active); in assay [2] it was 376 nM (active) and 193 nM (active). For the same compound, the compound was classed as inactive (in assay [3]; in assay [7]; with Aromatase (Homo sapiens)). In addition, the Potency result in [4], in assay [5], in assay [6] and in assay [8] was “inactive” in each case.
Turning to `O=C(CO)[C@@H](O)[C@H](O)[C@H](O)CO`, the Potency entry in [1], in [2], in [4], in assay [5], in [6] and in [8] was “inactive” in each case. The outcome (in assay [3]; in assay [7]; with Aromatase (Homo sapiens)) was inactive.
As to `COc1ccc2cc1Oc1cc3c(cc1OC)CC[N+](C)(C)[C@H]3Cc1ccc(cc1)Oc1c(OC)c(OC)cc3c1[C@@H](C2)[N+](C)(C)CC3`, the Potency entry in assay [1], in assay [2], in assay [4], in assay [5], in assay [6] and in assay [8] was “inactive” throughout. Besides, the compound was called inactive (in assay [3]; in assay [7]; with Aromatase (Homo sapiens)).
With `C[C@H]1C[C@H]2[C@@H]3CCC4=CC(=O)C=C[C@]4(C)[C@H]3C(=O)C[C@]2(C)[C@@]1(O)C(=O)CO`, the Potency entry in assay [1], in assay [2], in assay [5], in [6] and in assay [8] was “inactive” each time. Besides, the outcome (in assay [3]; in assay [7]; in the assay with Aromatase (Homo sapiens)) was inactive.
In the case of `CCCC(C)C(=O)OCC` (configuration not stated), the Potency result in [1], in [9], in assay [4], in assay [5], in [6] and in assay [8] was “inactive” each time. Further, the compound was classed as inactive (in [3]; in assay [7]; with Aromatase (Homo sapiens)).
On to `CN(C)[C@@H]1C(=O)C(C(=O)NCN2CCCC2)=C(O)[C@@]2(O)C(=O)C3=C(O)c4c(O)cccc4[C@@](C)(O)C3C[C@@H]12` (some centres not stated), for which the Potency result in assay [1], in assay [2] and in assay [4] was “inactive” in each case. Moreover, the result (in [3]; in assay [7]; with Aromatase (Homo sapiens)) was inactive.
Take `COC(=O)C1=C(C)NC(C)=C(C(=O)OC(C)C)C1c1cccc2nonc12` (configuration not stated): the Potency result in [1], in assay [2] and in assay [4] was “inactive” each time. Moreover, the compound was classed as inactive (in assay [3]; in assay [7]; in the assay with Aromatase (Homo sapiens)).
As to `COc1cc(C)nc(-n2nc(C)cc2OC)n1`, the Potency entry in assay [1], in assay [2] and in [4] was “inactive” in each case. Also, the compound was called inactive (in [3]; in assay [7]; in the assay with Aromatase (Homo sapiens)).
On to `CC(C)(C#N)Nc1nc(Cl)nc(NC2CC2)n1`, for which the Potency entry in [1], in assay [2] and in assay [4] was “inactive” each time. For the same compound, the call (in assay [3]; in assay [7]; in the assay with Aromatase (Homo sapiens)) was inactive.
For `O=C1c2ccccc2C(=O)c2cc(O)ccc21`, the Potency entry in assay [1], in assay [2] and in [4] was “inactive” throughout. Moreover, the compound was called inactive (in [3]; in the assay with Aromatase (Homo sapiens)).

Source of the values: PubChem BioAssay (Tox21).
